In the library only some 3.1% were active in any assay of this set; here they are far more common.
TrxR1 substrate: qHTS Assay for Substrates of Mammalian Selenoprotein Thioredoxin Reductase 1 (TrxR1): qHTS; Potency, µM (titrated, usually from 114 µM); 390,000 compounds, 0.01% hits; purified TrxR1 substrate turnover, NADPH consumption readout; Thioredoxin reductase 1, cytoplasmic (Rattus norvegicus), O89049; further: nearly all actives have a fitted effect of over 50% in size
Target sequence (O89049 whole entry, looked up): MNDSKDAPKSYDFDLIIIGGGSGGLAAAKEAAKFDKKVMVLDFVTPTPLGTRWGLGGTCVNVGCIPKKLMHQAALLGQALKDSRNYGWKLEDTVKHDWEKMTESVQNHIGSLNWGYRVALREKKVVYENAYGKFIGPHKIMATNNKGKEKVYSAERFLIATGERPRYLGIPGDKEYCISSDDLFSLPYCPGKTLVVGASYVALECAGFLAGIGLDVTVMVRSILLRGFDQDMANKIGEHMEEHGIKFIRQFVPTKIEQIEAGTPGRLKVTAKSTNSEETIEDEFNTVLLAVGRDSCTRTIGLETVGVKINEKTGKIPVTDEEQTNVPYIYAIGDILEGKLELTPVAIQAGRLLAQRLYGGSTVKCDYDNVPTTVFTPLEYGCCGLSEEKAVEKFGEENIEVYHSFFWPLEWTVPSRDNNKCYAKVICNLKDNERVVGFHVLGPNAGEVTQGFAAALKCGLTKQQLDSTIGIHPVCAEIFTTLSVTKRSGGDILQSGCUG
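Rat TrxR1, dispensed at 90 nM, was prereduced with 400 uM NADPH (final) for 5 min at ~22 deg C, then incubated with compound 15 min before 400 uM selenite. A first-read NADPH fluorescence drop versus no-compound background flagged substrates.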
Nrf2 block: Nrf2 qHTS screen for inhibitors; A549 ARE-Fluc reporter, luciferase luminescence, 18-24 h; 360,000 compounds, 2.1% hits; Potency, µM (highest dose often 46 µM), hits mostly inhibitors; AID 504444, 2011; further: nearly all actives have a fitted effect of over 60% in size
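Cells were seeded and rested 2 h, then exposed to compounds for 18-24 h. CellTiter-Fluor was read first as a viability measure. BugLite was added 15 min before the final luminescent read of ARE-luciferase activity in A549 cells.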
TrxR1 inh: qHTS Assay for Inhibitors of Mammalian Selenoprotein Thioredoxin Reductase 1 (TrxR1): qHTS | Thioredoxin reductase 1, cytoplasmic (Rattus norvegicus), O89049 | recombinant rTrxR1, NADPH fluorescence consumption, selenite substrate | Potency, µM (titrated, usually from 114 µM), hits mostly inhibitors | 390,000 compounds, 1% hits | AID 588453, 2011; further: nearly all actives have a fitted effect of over 65% in size
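Rat TrxR1 (90 nM in the dispensed reagent) was pre-reduced with 400 uM NADPH for 5 min at room temperature, then incubated with compound for 15 min. After 400 uM selenite was added, NADPH fluorescence (Ex 340/Em 450 nm) was followed for 8 min.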
A549 viability: Nrf2 qHTS screen for inhibitors: counterscreen for cytotoxicity | A549 ARE-Fluc cells, CellTiter-Fluor viability, 18-24 h | Potency, µM (highest dose often 46 µM), hits mostly inhibitors | 390,000 compounds, 0.16% hits
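A549 ARE_Fluc cells in 5% FBS OPTI-MEM were exposed to compounds in concentration-response for 18-24 h at 37 deg C. Viability was read by CellTiter-Fluor fluorescence (Ex 405/Em 525) after 30 min, before the luciferase read.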
IDH1 R132H inh: qHTS for Inhibitors of mutant isocitrate dehydrogenase 1 (IDH1): qHTS; Isocitrate dehydrogenase [NADP] cytoplasmic (Homo sapiens), O75874; IDH1-R132H enzyme, NADPH consumption, diaphorase/resazurin fluorescence; 390,000 compounds, 0.093% hits; Potency, µM (highest dose often 76.6 µM), usual class: inhibitors; further: nearly all actives have a fitted effect of over 65% in size
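IDH1-R132H (0.5 ug/mL) preincubated 30 min with compound, then NADPH (0.016 mM) and alpha-KG (2 mM) added; 80 min at RT, pH 7.5. Remaining NADPH coupled via diaphorase/resazurin to fluorescence (540/590 nm); concentration-response curves normalized to no-enzyme control.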
Mito fusion act: qHTS Assay for Small Molecule Inhibitors of Mitochondrial Division or Activators of Mitochondrial Fusion | S. cerevisiae fusion-defective mutant growth rescue, CellTiterGlo 48 h | Potency, µM (doses to about 46.1 µM), hits mostly activators | 320,000 compounds, 0.23% hits | AID 485298, 2010; further: nearly all actives have a fitted effect of over 45% in size
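S. cerevisiae fusion-defective temperature-sensitive mutants (e.g. fzo1-1, mgm1-5) grown 48 h at 37C in YPEG (ethanol/glycerol non-fermentable) medium with 23 nl compound per well; growth rescue read as CellTiterGlo luminescence.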
Numbers stand for hits; ! = not active in a repeat. The call rests on the fitted dose curve; in most records, active means well fitted curve in the direction sought with a large enough effect; inconclusive means small, poorly fitted or top-dose-only effect, or another doubt; inactive means no such curve, though single readings can be large; an effect the other way counts as inactive or inconclusive.

For CC(=O)Nc1nonc1-c1nc2ccccc2n1N(C(C)=O)C(C)=O the results were TrxR1 substrate inactive, Nrf2 block inactive, TrxR1 inh 56µM, A549 viability inactive, IDH1 R132H inh inactive and Mito fusion act inactive.
For CCOC(=O)c1c(C)c(-c2ccccc2)n(CC(=O)Nc2cccc(F)c2)c1C the results were TrxR1 substrate inactive, Nrf2 block inactive, TrxR1 inh inactive, A549 viability inactive and IDH1 R132H inh inactive.
For COc1cc(/C=C2\SC(=Nc3ccccc3)N(Cc3ccco3)C2=O)ccc1OC(C)C(=O)O (centres undefined) the results were TrxR1 substrate inactive, Nrf2 block inactive, TrxR1 inh inactive, A549 viability inconclusive, IDH1 R132H inh inactive and Mito fusion act inactive.
O=C(/C=C/c1ccccc1)c1ccccc1 was read as TrxR1 substrate inactive, Nrf2 block inactive, TrxR1 inh inconclusive, A549 viability inactive, IDH1 R132H inh inactive and Mito fusion act inactive.
Screening COc1cc(/C=N/NC(=O)c2cc(-c3ccco3)nc3ccccc23)cc(OC)c1O returned TrxR1 substrate inactive, Nrf2 block inactive, TrxR1 inh 13µM, A549 viability inactive, IDH1 R132H inh inactive and Mito fusion act inactive.
`COCCCNC(=O)c1cnc2c(-c3ccc(F)cc3)c(C)nn2c1C` gave TrxR1 substrate inactive, Nrf2 block inconclusive, TrxR1 inh inactive, A549 viability inactive and IDH1 R132H inh inactive.
`COc1cc2c(cc1OC)CN(CCOc1ccc(Br)cc1)CC2` gave TrxR1 substrate inactive, Nrf2 block inactive, TrxR1 inh inactive, A549 viability inactive, IDH1 R132H inh inactive and Mito fusion act inactive.
For COC(=O)C1=C(C)NC(C)=C([N+](=O)[O-])C1c1ccccc1C(F)(F)F (centres undefined) the results were TrxR1 substrate inactive, Nrf2 block inconclusive, TrxR1 inh inactive, A549 viability inconclusive, IDH1 R132H inh inactive and Mito fusion act 13µM.
`CCOC(=O)c1cc(S(=O)(=O)Nc2ccc(C)cc2Cl)[nH]n1` gave TrxR1 substrate inactive, TrxR1 inh inactive, A549 viability inactive and IDH1 R132H inh inactive.
Screening Cc1c(C(=O)N2CCC(Cc3ccccc3)CC2)sc2ncnc(N3CCC(C)CC3)c12 returned TrxR1 substrate inactive, Nrf2 block inactive, TrxR1 inh inactive, A549 viability inactive, IDH1 R132H inh inactive and Mito fusion act inactive.
`COc1cccc(C2C(C(=O)Nc3ccc(C)cc3C)=C(C)Nc3c(C(=O)Nc4cccc(C)c4)cnn32)c1OC` (centres undefined) gave TrxR1 substrate inactive, Nrf2 block inactive, TrxR1 inh inactive, A549 viability inactive and IDH1 R132H inh inactive.
For COc1ccc(COC[C@H](C)[C@H](O)[C@@H](C)[C@H]2OC(=O)[C@@H]2C)cc1 the results were TrxR1 substrate inactive, Nrf2 block inactive, TrxR1 inh 7.9µM!, A549 viability inactive and IDH1 R132H inh inactive.
Screening CCC(=O)N1N=C(c2ccc(NS(=O)(=O)c3ccc(C)cc3)cc2)CC1c1ccco1 (centres undefined) returned TrxR1 substrate inactive, Nrf2 block 18µM, TrxR1 inh inactive, A549 viability inactive and IDH1 R132H inh inactive.
Cc1ccc(SCCC(=O)N/N=C/c2ccncc2)cc1 was read as TrxR1 substrate inactive, Nrf2 block 15µM, TrxR1 inh inactive, A549 viability inactive, IDH1 R132H inh inactive and Mito fusion act inactive.
Cc1ccc(-n2ncc3c(=O)n(-c4ccc(C)c(C)c4)c(C)nc32)cc1 was read as TrxR1 substrate inactive, Nrf2 block inactive, TrxR1 inh inactive, A549 viability inactive, IDH1 R132H inh inactive and Mito fusion act inactive.
Cc1cncn1CCc1nc2c3ccccc3nc(SCC(=O)Nc3ccccc3F)n2n1 was read as TrxR1 substrate inactive, TrxR1 inh inactive, A549 viability inconclusive and IDH1 R132H inh inactive.
